Some test systems named below: HCT-15 colon; HT29 colon; SNB-75 CNS; SNB-19 CNS; PC-3 prostate; SK-MEL-5 melanoma; UACC-62 melanoma; LOX IMVI melanoma; SK-MEL-28 melanoma; SK-MEL-2 melanoma; SN12C renal; UO-31 renal; TK-10 renal; ACHN renal; CCRF-CEM leukemia; MOLT-4 leukemia; EKVX NSCLC; CAKI-1 renal; A498 renal; U251 CNS.
Common to all, as to assay: NCI-60 one-dose screen, 48 h (100 = growth as untreated, 0 = no growth, -100 = all killed)
Details in all cases: 10 µM unless noted

About 83,000 compounds went through this panel and 20% of them were active in at least one assay; those are over-represented in the sample as a whole.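 Negative percent growth values reflect cell death: -40 means 40% of the cells present at the start died, and -100 means all died.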 Unmarked numbers belong to inactive results. Active and inactive are the calls of the source. The calls were made as follows: active = growth percent below 10; inactive = the rest.

On to `CCC1=Cc2cc(OC)ccc2OC12C=Cc1cc(OC)ccc1O2` (stereo unspecified), for which the growth is 14.7% in the assay on HCT-15 colon; -9.52% (active) in the assay on HT29 colon; 24.5% with SNB-75 CNS; 20.8% with SNB-19 CNS; 31.6% with PC-3 prostate; 16.8% in the assay with SK-MEL-5 melanoma. Also, the growth in the assay on UACC-62 melanoma was 4.11% (active); in the assay on LOX IMVI melanoma it was -5.73% (active); with SK-MEL-28 melanoma it was 56.6%; in the assay on SK-MEL-2 melanoma, 52.5%; in the assay with SN12C renal it was 34.8%; in the assay on UO-31 renal, 53%. Further, the growth in the assay on TK-10 renal was 100%; in the assay on ACHN renal it was 45%; with CCRF-CEM leukemia, 10.9%; in the assay with MOLT-4 leukemia, 11%.
With `COc1ccc(-c2nn(-c3ccc(S(C)(=O)=O)cc3)cc2/C=N/O)cc1`, the growth in the assay with HCT-15 colon was 103%; with HT29 colon it was 106%; in the assay on SNB-75 CNS, 127%; in the assay on SNB-19 CNS it was 105%; in the assay with PC-3 prostate it was 102%; with SK-MEL-5 melanoma it was 98.7%. The growth is 96.6% with UACC-62 melanoma; 102% in the assay with LOX IMVI melanoma; 96.1% with SK-MEL-28 melanoma; 109% in the assay with SK-MEL-2 melanoma; 104% in the assay on EKVX NSCLC; 98.9% with SN12C renal. The growth with UO-31 renal was 97%; in the assay on TK-10 renal, 124%; in the assay on ACHN renal it was 95.3%; with CAKI-1 renal, 111%; with A498 renal it was 116%; in the assay on CCRF-CEM leukemia, 99.6%. Besides, in the assay on MOLT-4 leukemia, the growth was 103%.
Consider `O=C(CCn1cc[n+](CC(=O)c2ccc(-c3ccccc3)cc2)c1)Nc1cccc2cccnc12`, for which the growth was 96.5% in the assay on HCT-15 colon; 70.7% in the assay with HT29 colon; 61.4% in the assay on SNB-19 CNS; 61.2% in the assay on U251 CNS; 55.9% in the assay with PC-3 prostate; 81.1% in the assay with SK-MEL-5 melanoma. For the same compound, the growth in the assay on UACC-62 melanoma was 58.8%; in the assay on LOX IMVI melanoma it was 82.5%; in the assay with SK-MEL-28 melanoma, 67.3%; in the assay with SK-MEL-2 melanoma, 90.1%; in the assay on EKVX NSCLC it was 81.9%; with SN12C renal, 77.4%. The growth was 88.1% in the assay on UO-31 renal; 117% in the assay with TK-10 renal; 104% in the assay on ACHN renal; 104% in the assay on CAKI-1 renal; 98.8% with A498 renal; 78.4% in the assay on CCRF-CEM leukemia. In the assay with MOLT-4 leukemia, the growth was 84.3%.
Regarding `Nc1ncc(-c2ccc3ncnc(N4CCc5cc(F)c(Cl)cc54)c3c2)cn1`, the growth in the assay with HCT-15 colon is 18.2%; with HT29 colon, 24.1%; in the assay with SNB-75 CNS it was -32.2% (active); in the assay with SNB-19 CNS it was 43%; in the assay with PC-3 prostate, 10.5%; in the assay on SK-MEL-5 melanoma it was 29.2%. The growth in the assay on LOX IMVI melanoma is 9.68% (active); in the assay on SK-MEL-28 melanoma, 40.5%; with SK-MEL-2 melanoma, 17.1%; in the assay with EKVX NSCLC it was -9.64% (active); with SN12C renal it was 17.9%; with UO-31 renal, 7.96% (active). Further, the growth in the assay with TK-10 renal is -15% (active); in the assay with ACHN renal, 13.4%; with CAKI-1 renal it was -9.07% (active); with A498 renal it was -80.7% (active); in the assay with MOLT-4 leukemia, -20.9% (active).
For the compound `COC(=O)/C=C/c1c(C2(C)NC(=O)c3ccccc3N2)c(=O)oc2ccc(Cl)cc12` (stereo unspecified), the growth is 91.4% in the assay on HCT-15 colon; 96% with HT29 colon; 90.7% in the assay on SNB-19 CNS; 88% in the assay on U251 CNS; 89.2% in the assay on PC-3 prostate; 91.4% in the assay on SK-MEL-5 melanoma. In addition, the growth in the assay with UACC-62 melanoma is 75.4%; in the assay on LOX IMVI melanoma it was 97%; in the assay on SK-MEL-28 melanoma, 97.6%; in the assay on SK-MEL-2 melanoma, 93.7%; in the assay on EKVX NSCLC it was 88.3%; in the assay with SN12C renal it was 87.9%. Besides, the growth is 67.8% in the assay with UO-31 renal; 108% in the assay on TK-10 renal; 87.4% in the assay with ACHN renal; 78.2% in the assay with CAKI-1 renal; 59.3% in the assay on A498 renal; 101% with CCRF-CEM leukemia. The growth in the assay on MOLT-4 leukemia was 101%.
As for `NC(N)=Nc1ccc(Oc2cccc(Nc3cccc(C(F)(F)F)c3)c2)cn1`, the growth with HCT-15 colon is -64.9% (active); in the assay with HT29 colon, 14.6%; in the assay on SNB-75 CNS, 33.5%; in the assay with SNB-19 CNS, 1.17% (active); in the assay on PC-3 prostate it was -74.8% (active); in the assay on SK-MEL-5 melanoma, 31.4%. The growth in the assay with UACC-62 melanoma was -16.2% (active); in the assay with LOX IMVI melanoma it was -90.3% (active); in the assay on SK-MEL-28 melanoma, 31.5%; in the assay with SK-MEL-2 melanoma, 64.8%; in the assay on EKVX NSCLC, 2.37% (active); in the assay on SN12C renal, -13.7% (active). Besides, the growth in the assay on UO-31 renal is 42.8%; with TK-10 renal it was 70%; in the assay with ACHN renal it was 37.8%; in the assay with CAKI-1 renal, 27.2%; in the assay with A498 renal it was 18.1%; with CCRF-CEM leukemia, -9.05% (active). In addition, the growth in the assay on MOLT-4 leukemia is 0.007% (active).
Take `Cc1ccc(C2=NN(C)C(=O)C3(CCCC3)C2)cc1`: the growth in the assay on HCT-15 colon was 101%; in the assay with HT29 colon, 106%; in the assay with SNB-75 CNS, 93.5%; with SNB-19 CNS it was 105%; in the assay with SK-MEL-5 melanoma, 101%; in the assay with UACC-62 melanoma, 98.5%. Also, the growth is 100% with LOX IMVI melanoma; 103% in the assay on SK-MEL-28 melanoma; 102% in the assay with EKVX NSCLC; 95.5% in the assay with UO-31 renal; 97.3% in the assay with TK-10 renal; 110% with ACHN renal. Further, the growth with CAKI-1 renal was 100%; with A498 renal, 89.4%; in the assay on CCRF-CEM leukemia, 111%; in the assay with MOLT-4 leukemia it was 102%.
`CCCCCc1ccc(S(=O)(=O)Nc2cccc(-c3csc(NC(=O)CNCCN(C)C)n3)c2)cc1`: the growth is 26.5% in the assay on HCT-15 colon; 53.9% in the assay on HT29 colon; 90.4% in the assay on SNB-19 CNS; 69.4% in the assay with U251 CNS; 64.7% in the assay on PC-3 prostate; 73.2% in the assay with SK-MEL-5 melanoma. Moreover, the growth is 102% in the assay with UACC-62 melanoma; 33.2% in the assay with LOX IMVI melanoma; 90.6% in the assay with SK-MEL-28 melanoma; 108% with SK-MEL-2 melanoma; 81.4% in the assay on EKVX NSCLC; 91.2% in the assay with SN12C renal. The growth was 74.8% in the assay with UO-31 renal; 112% with TK-10 renal; 96.4% in the assay on ACHN renal; 86.8% in the assay on CAKI-1 renal; 76.9% in the assay on A498 renal; 63.5% in the assay on CCRF-CEM leukemia.
Consider `O=C(Nc1ccc2c(ccn2Cc2ccccn2)c1)c1cnccn1`, for which the growth with HCT-15 colon was 112%; with HT29 colon, 109%; with SNB-75 CNS, 57.9%; with SNB-19 CNS, 102%; with PC-3 prostate, 101%; with SK-MEL-5 melanoma it was 97.5%. In addition, the growth in the assay on UACC-62 melanoma was 89.6%; in the assay on LOX IMVI melanoma, 98.3%; in the assay on SK-MEL-28 melanoma, 111%; in the assay on SK-MEL-2 melanoma it was 103%; in the assay on EKVX NSCLC, 75.7%; in the assay on SN12C renal it was 75.9%. In addition, the growth is 57% with UO-31 renal; 61.9% in the assay with TK-10 renal; 100% with ACHN renal; 66.2% in the assay on CAKI-1 renal; 40.8% with A498 renal; 101% in the assay on MOLT-4 leukemia.
